# An excerpt weighted towards active compounds, which were near 21% of everything screened.
# Pf growth 48h – P. falciparum growth inhibition at 48 hours (one generation); P. falciparum luciferase growth in erythrocytes, 48 h; Potency, µM (titrated, usually from 28.7 µM), usual class: inhibitors; 310,000 tested, 5.9% active
#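 Luminescence readout; reporter = integrated firefly luciferase in P. falciparum. RBC culture at 2% hematocrit, 0.1% parasitemia final, 37 C/5% CO2; decreased signal taken as growth inhibition.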
# Pf growth 96h – inhibits malaria parasite growth, 96 h; P. falciparum luciferase reporter growth, 96 h; Potency, µM (doses to about 28.7 µM), actives largely listed as inhibitors; 320,000 tested, 6.9% active
#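 Erythrocytes infected with luciferase-expressing P. falciparum were dispensed at 2% hematocrit and 0.05% parasitemia (final), then incubated with compounds 96 hours at 37 C in 5% CO2. Luminescence after detection reagent addition reported growth.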
# NS1 inh – influenza NS1 inhibition | Potency, µM (titrated, usually from 46.1 µM) | 270,000 tested, 0.4% active | AID 2326; calls by dose curve; note: actives are rising curves; nearly all actives have a fitted effect of over 50% in size
#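 Growth recovery, yeast-based: influenza A NS1 expressed in S. cerevisiae causes slow growth, and suppressors are detected by OD600. The parent strain without NS1 is used as positive control.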
# Sm TGR block – S. mansoni TGR enzyme inhibition; Q962Y6; purified TGR, DTNB reduction, TNB absorbance 405 nm; Potency, µM (series often up to 114 µM), actives largely listed as inhibitors; 360,000 tested, 3% active; AID 485364; note: nearly all actives have a fitted effect of over 60% in size
#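 First, TGR (20 nM dispensed) and NADPH were mixed with compound. Second, a 15 min room-temperature incubation followed. Third, further NADPH and then DTNB were added to start the reaction. Finally, TNB absorbance was monitored kinetically.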
# Cycloheximide cs – counter-screen hit for Shiga toxin inhibitors, cycloheximide | cell reporter, cycloheximide protein synthesis inhibition counterscreen | 300,000 tested, 12% active | max response, %; in the data active = max response mostly above about 13%, no sharp cut-off; inactive = mostly below about 14%; note: read at 38.3 µM for the half of the compounds with a filed dose
# Shiga inhibitor – blocks Shiga toxin action in Vero cells. 290,000 tested, 9.2% active. AID 2315. Vero cells, Shiga toxin protein synthesis inhibition reporter. inhibition, % at 38.7 µM; in the data active = inhibition mostly above about 28%, no sharp cut-off; inactive = mostly below about 43%
# Numbers stand for hits; 0 = inactive; ? = inconclusive; - = no result shown; [ ] = another dose, or the depositor's remark. Unless noted, calls come from the whole dose curve; as a rule, active = well fitted curve in the direction sought with a large enough effect; inconclusive = small, poorly fitted or top-dose-only effect, or another doubt; inactive = no such curve, though single readings can be large; an effect the other way counts as inactive or inconclusive.
SMILES,Pf growth 48h,Pf growth 96h,NS1 inh,Sm TGR block,Cycloheximide cs,Shiga inhibitor
COc1ccccc1CN1CCCCC1c1cccnc1 (stereo not drawn),0,-,0,0,0,0
CCN(C=NC1=NN(c2cccc(C(F)(F)F)c2)CC1)CC,0,0,0,0,37,0
CCc1cccc(C)c1NC(=O)Cn1c(=O)n(-c2ccc(C)cc2)c(=O)c2c1cnn2C,-,-,-,0,-,-
O=c1cc(-c2ccc(F)cc2)nc(SCc2nc(-c3cccc(C(F)(F)F)c3)no2)[nH]1,-,-,-,0,-,-
CCc1ccccc1-n1c(SCC(=O)Nc2ccc3c(c2)OCCO3)nc2[nH]ncc2c1=O,0,0,0,0,53,112
O=C(CSCc1c(Cl)cccc1Cl)NCc1ccco1,?,13µM,0,0,0,0
CCOC(=O)c1c(S(=O)(=O)N2CCC(C(=O)Nc3cccc(C#N)c3)CC2)c(C)n(C)c1C,-,-,-,0,-,-
COc1ccccc1NS(=O)(=O)c1cccc(NC(=O)Nc2ccccc2)c1,0,0,0,0,0,0
Cc1cccn2c(=O)c3cc(C(=O)NC(C)c4ccccc4)c(=N)n(CCCn4ccnc4)c3nc12 (stereo not drawn),0.41µM,0.41µM,0,0,0,0
N#CCC(=O)N/N=C/c1c2ccccc2cc2ccccc12,0,0,0,0,0,0
O=C(Nc1ccc(F)c(F)c1)c1ccc(F)c(S(=O)(=O)N2CCC3(CC2)OCCO3)c1,?,10.4µM,-,0,0,0
Cc1nn(-c2ccccc2)c(Cl)c1/C=N/NC(=O)c1ccco1,0,?,0,0,51.7,104.0
O=C(Nc1nnc(C2CC2)s1)C1Cc2ccccc2CN1S(=O)(=O)c1ccccc1F (stereo not drawn),?,?,0,0,41,0
C/C(=N/Nc1ccccc1C(=O)O)c1cccs1,0,?,0,0,20,0
N#CC1=C(N)C2=C(N3CCCCC3)CCCC2C1(C#N)C#N (stereo not drawn),0,11.7µM,0,?,0,0
CCOc1ccccc1NC(=O)C1CCN(S(=O)(=O)c2ccc3[nH]c4c(c3c2)CCCCC4)CC1,-,-,-,0,-,-
COc1cccc(C(=O)Nc2cc(C)ccc2NC(=O)COc2ccccc2)c1,?,0,0,0,0,0
COc1ccc2cc(Br)ccc2c1CC(=O)NC(C)(C)C,0,?,0,0,0,0
COCCNC(=O)CSc1nc2cc(OC)c(OC)cc2c(=O)n1CCc1ccc(S(N)(=O)=O)cc1,0,?,-,0,0,0
O=C(NCC1CCCO1)c1cc2c([nH]c3ccccc32)c(-c2cccc(Cl)c2)n1 (stereo not drawn),?,5.86µM,0,0,0,0
CCOC(=O)c1ccccc1NC(=O)c1cn(-c2ccc(C)c(C)c2)c(=O)c2ccccc12,?,?,0,0,0,0
CCN(CC)S(=O)(=O)c1ccc(N2CCCC2)c(NC(=O)C2CSC3(C)CCC(=O)N23)c1 (stereo not drawn),?,?,-,0,-,-
Cn1nnnc1SCC(=O)Nc1ccc(Oc2ccc(Cl)cc2)cc1,0,-,0,0,0,0
CC12CC(c3ccccc3O1)N(C(=O)c1ccco1)C(=S)N2c1ccc(F)cc1 (stereo not drawn),?,-,0,0,0,0
COc1ccc(S(=O)(=O)NCC(c2ccco2)S(=O)(=O)c2ccc(C)cc2)cc1F (stereo not drawn),-,-,-,0.398µM,-,-
SMILES,Pf growth 48h,Pf growth 96h,NS1 inh,Sm TGR block,Cycloheximide cs,Shiga inhibitor
CCc1ccc2c(c1)cc(CN(C(=S)Nc1ccc(Cl)cc1)C1CC1)c1nnnn12,2.9µM,?,0,0,0,0
COC(=O)c1ccc(CSc2ncnc3c2nnn3-c2ccc(OC)cc2)o1,0,9.3µM,0,0,0,0
O=C(Nc1ccccc1Oc1cccnc1)C1CCCN(Cc2ccccc2O)C1 (stereo not drawn),13µM,0,0,0,0,0
O=C1C=C(NC2CCCCC2)CCC1,13µM,13µM,-,0,-,-
CC(C)(C)NC(=O)c1ccc2c(c1)N(CC(=O)N1CCN(c3ccc(F)cc3)CC1)C(=O)C(C)(C)O2,10.4µM,-,0,0,0,0
c1ccn2c(SCc3ccc4c(c3)OCCO4)nnc2c1,0,0,0,0,51,98
O=C(CSc1nc(-c2ccccc2)ns1)NCC1CCCO1 (stereo not drawn),0,0,0,0,45.5,64.6
CCOC(=O)c1c(-c2ccc(Br)cc2)csc1NC(=O)c1ccccc1F,-,-,-,0,-,-
COc1ccc(C(CC(=O)N2CCN(c3ccccc3)CC2)c2c(OC)cc(OC)c3c(-c4ccccc4)cc(=O)oc23)cc1 (stereo not drawn),?,?,0,0,0,0
O=C(Nc1ccc2nc(-c3ccco3)c(-c3ccco3)nc2c1)NC1CC1,0,0,0,?,0,0
O=C(N/N=C/C=C\c1ccco1)c1cccs1,0,0,-,11µM,29,82
COc1ccc(C2C(C(N)=O)=C(C)Nc3nc(CCCO)nn32)c(OC)c1 (stereo not drawn),-,-,-,0,-,-
CC(OC(=O)c1ccc(Cl)nc1)C(=O)NCc1ccc2c(c1)OCO2 (stereo not drawn),0,0,-,0,-,-
O=C(CCC(=O)Nc1nnc(C2CCCCC2)s1)Nc1ccc(F)cc1,0,0,0,0,0,0
Brc1ccccc1-c1nnc(COc2cccc3cccnc23)o1,0,-,0,0,0,0
CCC(CC)c1nc2ccccc2c(=O)[nH]1,0,0,0,0,0,0
CCOC(=O)c1ccc(Nc2nc3ccc(C(=O)c4ccccc4)cc3n3c(C)nnc23)cc1,-,-,-,0,-,-
O=C(O)CSc1nnc(COc2ccccc2)n1-c1ccccc1,0,0,0,0,0,0
CCCCNc1cc(N2CCN(C3CCCCC3)CC2)c2noc3c2c1C(=O)c1ccccc1-3,-,-,-,0,-,-
Cc1c(/C(Cc2ccccc2)=N/O)c2ccccc2n1C,?,10µM,0,0,0,0
CCOC(=O)c1oc2ccc(Cl)cc2c1NC(C)=O,0,0,-,0,0,0
Cc1ccc(-c2cc(-c3ccc4c(c3)NC(=O)CO4)nc3c2COc2ccccc2-3)cc1,-,-,-,0,-,-
Nc1nc2nc3c(nc2c(=O)[nH]1)CN(c1ccc(C(=O)O)cc1)C3=O,-,-,0,-,-,-
Cc1ccc(OCCC(=O)OCC(=O)N2CCN(S(=O)(=O)c3ccc(Cl)cc3)CC2)cc1,0,0,-,0,-,-
CCC(=O)Nc1ccc(C(=O)NNC(=O)Cc2ccccc2)cc1,0,0,0,0,0,0
SMILES,Pf growth 48h,Pf growth 96h,NS1 inh,Sm TGR block,Cycloheximide cs,Shiga inhibitor
O=C(NCCN1CCN(C(=O)Nc2ccccc2)CC1)Nc1ccccc1,-,5.2µM,0,0,0,0
Cc1ccc(-c2nn(CCC#N)cc2C=C(C#N)C#N)cc1,0,0,0,8.9µM,0,0
Cc1nn(CCO)c2ncc(C(=O)c3cc(F)ccc3O)cc12,0,0,0,0,0,0
CC(=O)Nc1ccc(NC(=O)c2ccc(C)c(S(=O)(=O)Nc3cccc(C)c3)c2)cc1,11.7µM,0,0,0,0,0
COc1ccc(C(=O)NC(C(=O)NCCc2ccc3c(c2)OCCO3)C(C)C)cc1 (stereo not drawn),0,0,-,0,21.5,74.3
COc1cccc(CN(C)C(=O)c2cc(COc3c(F)cccc3F)on2)c1,0,0,0,0,22,0
Cc1ccccc1N1C(=O)CC(N2CCC(C(N)=O)CC2)C1=O (stereo not drawn),0,-,0,22µM,0,0

# Bioassay records deposited in PubChem by National Center for Advancing Translational Sciences (NCATS).
